HSF1 inhib = HSF1 inhibition; NIH3T3-HGL HSE-luciferase, MG132-induced, luminescence 8 h; hits give low values; activity change, negative = inhibition, % at 7.5 µM (by protocol); hit rate 0.77% among 300,000; AID 2098;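 active = more than half of replicate wells show activity change below -50%, luminescence cut by over half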;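 also: luciferase reports HSF-1 transcriptional activity via heat shock element; 0% = median of DMSO wells and -100% = zero luminescence signal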
esBAF inh = SWI/SNF esBAF complex inhibition | hit rate 2% among 350,000 | reporter increase, % at 12.5 µM | mouse ES cells, Bmi1-luciferase knock-in reporter, 24 h; 100% = twice the neutral-well signal; in the data active = activation above about 40%;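 also: 0% = median of the plate's neutral control wells and 100% = double that signal; a rise in the Bmi1 reporter signal indicates esBAF inhibition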
MITF TRPM1 HTS = activators of MITF-driven TRPM1 promoter activity in SK-MEL-5 cells. SK-MEL-5 TRPM1-promoter luciferase, 24 h; % of positive control, neutral wells = 0. activation, % at 12.5 µM. AID 588334. hit rate 0.75% among 300,000;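 active = mean activation of at least 80% with every replicate also reaching 80%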;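 also: 0% = neutral control wells and 100% = parthenolide positive control wells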
SMARCA2 act = increases SMARCA2 function in MMTV reporter cells | MG213 cells, MMTV-luciferase reporter, dexamethasone, overnight | activation, % at 9.1 µM | hit rate 1% among 370,000 | AID 652017; in the data active = activation above about 7.8%;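 also: 0% = vehicle wells and 100% = reference activator wells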
Wnt act = activators of Wnt/beta-catenin signaling; Wnt/beta-catenin reporter cell assay, activator, plate reader; activation, % at 9.35 µM; hit rate 1.2% among 300,000; in the data active = activation above about 30%, passing the limit was not always enough;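 also: 0% = neutral control wells and 100% = positive control wells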
HSF-1 act = increases HSF-1 driven luciferase reporter signal; hit rate 1.7% among 300,000; NIH3T3-HGL HSF-1 luciferase reporter, MG132, 8 h; 100% = twice DMSO control signal; activation, % at 9 µM;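 active = mean replicate activation of at least 50% with a set share of replicates each reaching 50%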;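 also: 0% = median of the neutral control wells and 100% = twice that signal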
* = called active by the depositor; ? = inconclusive; · = not tested or not shown. In the library only some 4.3% were active in any assay of this set; here they are far more common.

SMILES	HSF1 inhib	esBAF inh	MITF TRPM1 HTS	SMARCA2 act	Wnt act	HSF-1 act
CNC[C@@H]1Oc2c(NS(=O)(=O)c3ccc(F)cc3)cccc2C(=O)N([C@@H](C)CO)C[C@H]1C	·	1.7	·	·	·	·
CCNC(=O)C[C@@H]1CC[C@H]2[C@@H](COC[C@H](O)CN2C(=O)c2cc(Cl)cc(Cl)c2)O1	·	6.3	·	·	·	·
COc1cc(C(F)(F)F)ccc1C(=O)NCCc1ccco1	-0.5	60.0*	107.0*	-3.6	4.2	35.2
Cc1csc(=S)n1-c1ccccc1	-14.9	-1.6	5.9	-1.3	·	11.4
COc1ccc(CNC(=O)Cn2cccc2C(=O)c2ccccc2C)cc1	12.9	47.2*	67.3	2.8	12.0	28.0
CNC[C@@H]1Oc2c(NC(=O)Nc3ccc(F)cc3)cccc2C(=O)N([C@H](C)CO)C[C@H]1C	·	-1.5	·	·	·	·
COc1ccc(-c2cc(C(=O)N3CCCCCC3)c3ccccc3n2)c(OC)c1	26.2	-2.7	-5.1	-2.5	-0.9	78.7*
O=C(NCC[C@@H]1CC[C@@H](NC(=O)c2ccc3c(c2)OCO3)[C@H](CO)O1)Nc1ccc(Cl)cc1	·	62.9*	·	·	·	·
C[C@H]1CN([C@@H](C)CO)C(=O)c2cc(NC(=O)Nc3ccc(C(F)(F)F)cc3)ccc2O[C@H]1CN(C)Cc1ccccc1	·	-1.4	·	·	·	·
CCC(=O)N[C@H]1CC[C@H](CC(=O)NCc2ccccc2OC)O[C@H]1CO	·	4.5	·	·	·	·
Fc1ccc(CN2CCN(c3ncnc4scc(-c5ccccc5)c34)CC2)cc1	33.6	0.4	·	-2.9	-6.4	84.0*
Cc1ccc(CNC(=O)Nc2ccc(C)cc2)cc1	10.4	28.5	14.9	2.6	8.8	25.0
CCOc1ccc(NC(=O)c2nnn(CC(=O)Nc3ccccc3OC)c2N)cc1	1.6	43.8*	16.1	-1.0	·	10.0
CN(C)c1cccc(C(=O)NN2C(=O)NC3(CCCCC3)C2=O)c1	·	42.7*	18.1	3.3	11.8	·
Cc1noc(C)c1S(=O)(=O)N(C)C[C@@H]1Oc2ccc(NS(=O)(=O)c3ccc(Cl)cc3)cc2C(=O)N([C@H](C)CO)C[C@@H]1C	·	-1.3	·	·	·	·
CCc1ccccc1Nc1nc(N)nc(CSCC(=O)Nc2ccc(C)c(C)c2)n1	4.0	·	-8.4	-1.2	57.3*	25.6
Cc1cc(/C=C2\C(=O)NN(c3ccccc3)C2=O)c(C)n1-c1ccccc1O	-21.5	58.5*	43.3	-2.5	12.7	-12.3
O=C(CCN1CCc2ccccc2CC1)c1ccc2c(c1)OCCO2	55.1	-3.5	·	0.7	·	82.2*
Oc1ccccc1C(Nc1nccs1)c1ccc2cccnc2c1O (centres undefined)	-57.1*	-18.3	-15.2	-0.9	0.3	-63.8
C[C@H](CO)N1C[C@H](C)[C@@H](CN(C)C(=O)Nc2ccc(F)cc2)Oc2c(NS(=O)(=O)c3ccc(F)cc3)cccc2C1=O	·	-4.2	·	·	·	·
COc1ccccc1CN1CC(C(=O)NCCc2ncccc2C)CCC1=O (centres undefined)	31.1	0.2	-3.9	-2.5	1.2	79.0*
CC(C)C#Cc1cnc2c(c1)C(=O)N([C@H](C)CO)C[C@H](C)[C@H](CN(C)C(=O)Nc1cc(F)ccc1F)O2	·	4.8	·	·	·	·
C[C@H](CO)N1C[C@H](C)[C@H](CN(C)S(=O)(=O)c2ccc(Cl)cc2)OCc2cn(nn2)CCCC1=O	·	4.9	·	·	·	·
Cc1noc(C)c1NC(=O)N[C@H]1CC[C@@H](CC(=O)NCCCN(C)C)O[C@H]1CO	·	-6.0	·	·	·	·
CCOC(=S)N/C(=N\S(=O)(=O)c1ccccc1)c1ccccc1	-10.7	-4.2	9.7	-0.5	·	-8.1
SMILES	HSF1 inhib	esBAF inh	MITF TRPM1 HTS	SMARCA2 act	Wnt act	HSF-1 act
O=C(C[C@@H]1C=C[C@H](NC(=O)C2CC2)[C@H](CO)O1)NCCCN1CCOCC1	·	1.0	·	·	·	·
O=[N+]([O-])c1ccc(O)c2cccnc12	4.4	6.7	-1.9	2.2	-7.5	9.6
C=CCn1c(C)csc1=Nc1ccc(C(C)=O)cc1	2.7	·	36.5	1.3	3.8	1.5
Oc1ccc(-c2cccc(-c3ccc(O)cc3)n2)cc1	11.5	47.6*	·	0.0	25.4	32.2
Cn1c(SCc2cccc(F)c2)nnc1-c1cnccn1	9.2	8.8	·	-2.5	10.3	18.8
COc1ccc(-c2noc(-c3ccc(Cl)cc3)n2)cc1	3.0	·	·	·	·	25.4
Cc1ccc(Cc2c(-c3cccc(Cl)c3)nc3ccc(Br)cn23)cc1	·	?	·	1.8	39.8*	·
CC1(C)Cc2c(sc(NC(=O)Nc3ccccc3)c2C(N)=O)CO1	20.0	54.7*	·	2.2	17.9	22.7
COc1ccccc1Nc1nc(-c2cccnc2)cs1	5.7	44.1*	65.0	0.4	13.8	-0.1
CCCCSc1nnc(-c2c[nH]c3ccccc23)n1C	18.9	72.3*	43.7	3.9	32.3*	26.4
COCCNC(=O)c1cc2cc3ccc(OC)cc3nc2o1	2.0	30.4	51.7	5.5	24.4	19.6
CCCCCCc1nc2ccccc2c(=O)n1N	-22.6	24.5	17.0	2.8	2.3	-37.4
O=c1[nH]c2cc([N+](=O)[O-])ccc2c2ccccc12	·	·	9.0	-1.1	1.0	·
O=C(Nc1nc2c(Cl)ccc(Cl)c2s1)c1ccco1	-5.4	11.2	·	-0.8	11.2	-2.2
NC(=O)c1cccc(-c2coc3c(C(=O)NCc4ccccc4)cccc23)c1	·	50.0*	·	-0.4	-1.5	·
O=C(COc1ccccc1)Nc1cccc(-c2ccc(N3CCOCC3)nn2)c1	15.0	-7.0	85.9*	3.8	?	28.0
COc1ccc(C2CC(=O)C3=C(C2)Nc2ncnn2C3c2ccccc2C)cc1 (centres undefined)	-4.7	·	1.9	-0.3	-5.2	-23.8
Cc1ccc(-c2c(C)sc(=NC(=O)c3ccco3)n2C)cc1	15.8	56.8*	100.2*	1.7	·	?
Cc1ccc2c(c1)N(CC(=O)O)C(=O)CO2	-79.6*	0.3	5.5	5.0	·	-83.1
CN(C)CCNC(=O)c1cc(Sc2ccc(F)cc2)nc2ccccc12	-4.7	·	·	·	·	2.7
COc1cccc(C(=O)Nc2ccc3c(c2)OC[C@@H](C)N(C(C)=O)C[C@H](C)[C@H](OC)CN(C)C3=O)c1	·	-6.2	·	·	·	·
Clc1ccc(-c2cn3cc(Cl)ccc3n2)cc1	17.7	·	8.9	5.7	20.9	45.0
c1ccc(-n2ncc3c2ncn2cnnc32)cc1	5.2	6.3	3.9	0.2	·	5.7
O=C(CCC1CCCN(C(=O)c2ccncc2)C1)NCc1ccc(F)c(F)c1 (centres undefined)	17.9	·	0.7	0.7	-1.4	40.9
Cc1ccc(S(=O)(=O)N2CCN(C(=O)c3ccccn3)CC2)c(C)c1	3.1	·	-16.6	1.0	-3.4	-7.5

Screening data deposited in PubChem by several laboratories.
